Bioassay records as filed in PubChem.
TEAD-YAP block – TEAD-YAP interaction inhibition, primary screen, TEAD-YAP interaction inhibitor project, luminescence, HEK-TIYL cells; TEAD-Gal4/YAP UAS-luciferase luminescence; inhibition, % at 9.12 µM; 640,000 tested, 1.4% active; in the data active = inhibition above about 32%;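 note: 0% = median of test compound wells and 100% = reference inhibitor wells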
MITF inh – MITF inhibitors, primary screen, biochemical, AlphaScreen, human; inhibition, % at 2.6 µM; 650,000 tested, 0.91% active; AID 1259374, 2018; AlphaScreen MITF homodimerization, bead proximity signal; Microphthalmia-associated transcription factor (Homo sapiens), O75030; in the data active = inhibition above about 50%;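 note: 0% = vehicle wells with protein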
GPR151 ag – activators of human GPR151, primary screen, cell-based, PathHunter beta-arrestin, luminescence; G-protein coupled receptor 151 (Homo sapiens), Q8TDV0; PathHunter beta-arrestin GPR151 cells; activation, % at 11.2 µM; 650,000 tested, 1% active; AID 1508602, 2020; in the data active = activation above about 4.9%;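 note: 0% = median of compound wells and 100% = cells with positive control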
Target sequence (Q8TDV0 whole entry, looked up): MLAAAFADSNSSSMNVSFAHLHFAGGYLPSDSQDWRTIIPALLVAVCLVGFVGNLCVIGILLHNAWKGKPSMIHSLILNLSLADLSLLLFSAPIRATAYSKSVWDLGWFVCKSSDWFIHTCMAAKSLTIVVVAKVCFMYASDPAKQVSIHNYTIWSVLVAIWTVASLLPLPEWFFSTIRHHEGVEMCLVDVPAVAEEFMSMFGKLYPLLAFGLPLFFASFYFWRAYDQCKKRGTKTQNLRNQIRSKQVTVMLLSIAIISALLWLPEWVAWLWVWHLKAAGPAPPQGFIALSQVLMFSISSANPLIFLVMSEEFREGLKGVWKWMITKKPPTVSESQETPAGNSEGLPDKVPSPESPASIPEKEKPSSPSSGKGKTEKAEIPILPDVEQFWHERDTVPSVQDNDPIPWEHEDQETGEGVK
FBW7 activator – FBW7 E3 ligase activators, primary screen, biochemical, AlphaScreen, human; normalized activity (activation), % at 26.1 µM; 650,000 tested, 0.13% active; F-box/WD repeat-containing protein 7 (Homo sapiens), Q969H0; AlphaScreen FBW7–phospho-cyclin E peptide binding, activator screen; in the data active = normalized activity above about 1.9%;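 note: purified mutant Fbw7 with reduced substrate affinity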
GPR151 conf act – GPR151 activators, triplicate retest, confirmation, cell-based, PathHunter beta-arrestin, luminescence; shares compounds with GPR151 ag; GPR151 PathHunter beta-arrestin cells, 90 min; % of EA-reagent control over plate median; activation, % at 11.2 µM; 6,700 tested, under 10 active; AID 1508609, 2020;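 active = mean percent activation across replicates above the confirmation screen cutoff of 4.91%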
GPR119 ag – GPR119 activators in beta-arrestin cells, counter-screen for GPR151 activator project, cell-based, PathHunter beta-arrestin, luminescence, triplicate. shares compounds with GPR151 ag. 90 min; 0 = compound-well median, 100 = enzyme-acceptor control. activation, % at 11.2 µM. 6,700 tested, 0.3% active;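 active = mean percent activation in the counterscreen above 29.09%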;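 note: counterscreen on off-target GPR119 to flag nonselective hits from the GPR151 activator screen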
* = called active by the depositor; / = not tested or not shown. Only some compounds are listed: those with a hit (about 3.4% of all), similar ones and a draw of the others.

SMILES	TEAD-YAP block	MITF inh	GPR151 ag	FBW7 activator	GPR151 conf act	GPR119 ag
CSc1ccccc1C(=O)N(C)Cc1ccccc1	-10	3	5.8*	1	0	9
COC(=O)c1cccc(NC(=O)c2cccc(Br)c2)c1C	-51	-8	15*	0	-1	-17
CC(C)c1[nH]nc2c1C(C(C)C)C(C#N)=C(N)O2 (stereo unspecified)	0	3	8.3*	0	1	-6
CCC1CCCCN1C(=O)CSc1nc2nc(C)c(Cc3ccccc3C)c(C)n2n1 (stereo unspecified)	10	1	5.2*	0	0	1
COc1ccc(N2CCN(c3cc(Nc4ccc5c(c4)OCCO5)c4c5c(onc35)-c3ccccc3C4=O)CC2)cc1	-9	-7	3	0	/	/
CC1=NN(c2ccc(C)cc2)C(=O)C1	3	13	-1	-1	/	/
COc1ccccc1C(=O)Nc1cccc(N2CCC(NCC3CCOCC3)CC2)c1	6	6	-1	0	/	/
Cc1ccc(C(=O)Nn2c(C)nc3sc4c(c3c2=O)CCCC4)cc1	6	-10	0	0	/	/
CC(=O)NC(CC(C)C)c1nnc2n1CCN(Cc1ccc(C)o1)CC2 (stereo unspecified)	-2	16	1	0	/	/
O=C(NCCN1CCCCCC1)c1ncoc1-c1ccc(Cl)cc1	6	-20	5.9*	0	0	10
Nc1c(N=Nc2ccc(-c3ccc(N=Nc4cc(S(=O)(=O)O)c5ccccc5c4N)cc3)cc2)cc(S(=O)(=O)O)c2ccccc12	2	23	-4	-1	/	/
COc1ccc(C=O)cc1CSc1ccccn1	12	9	5.3*	0	-1	-6
CS(=O)(=O)Nc1ccc(C(=O)NCCc2ccccc2)cc1	-35	8	5.7*	0	1	5
COc1ccc2c(c1)-c1c(ssc1=S)C(C)(C)N2C(=O)Cc1ccccc1	-16	16	6.3*	-1	1	10
CCN(CC)c1nc(Nc2ccccc2)nc(Nc2ccc(-n3ccnc3)cc2)n1	-6	8	6.6*	0	0	4
COc1ccccc1/C=N\NC(=O)c1cc2ccccc2cc1OC	-7	25	-1	1	/	/
CC(C)(C)c1ccc(NC(=O)COC(=O)CN2C(=O)C3CCCCC3C2=O)cc1 (stereo unspecified)	1	16	0	0	/	/
COc1ccc(C(=O)Nc2ccc(-c3nc4ccccc4[nH]3)cc2)cc1OC	3	-6	1	0	/	/
COc1cccc(OCCOCC(O)CN2CCN(c3ccccc3)CC2)c1 (stereo unspecified)	1	15	-3	0	/	/
CCOC(=O)CC(=O)CSc1nc(C)cc(C(F)(F)F)c1C#N	7	7	1	0	/	/
CCN(CC)C(=O)CSc1nc2c(sc(=S)n2-c2cc(Cl)ccc2OC)c(=O)n1-c1ccc(F)cc1	-6	1	0	1	/	/
COc1ccccc1-c1ccc(=O)n(CC(=O)Nc2ccc(Br)cc2)n1	5	-2	9.6*	0	0	-5
COc1ccc(-c2nnc3sc(NC(=O)C(C)C)nn23)cc1OC	8	-3	14*	0	2	-6
CCCC1(C)N=C(c2ccc(CC)cc2)CC(c2cc(Br)ccc2O)N1 (stereo unspecified)	-2	12	11*	0	0	8
Cc1cc(C(=O)COC(=O)c2ccc(CO)cc2)c(C)n1-c1ccc(F)cc1	9	-1	5.0*	0	0	0
COc1ccc(-c2cc(C(F)(F)F)n3nc(C(=O)Nc4cccc(CCC#N)c4)cc3n2)cc1	-11	5	0	0	/	/
O=C(CSc1nnnn1-c1ccccc1)Nc1ccc(O)cc1	10	-17	-1	0	/	/
COC(=O)c1ccc(C2C3=C(CC(c4ccc(C)cc4)CC3=O)Nc3ccccc3N2C(C)=O)cc1 (stereo unspecified)	15	17	6.6*	0	0	5
